PglD DTNB = inhibitors of Campylobacter jejuni PglD acetyltransferase; purified PglD enzyme, DTNB colorimetric CoA detection; AID 602405; inhibition, % at 12.5 µM; 360,000 tested, 0.098% active; in the data active = inhibition above about 16%, passing the limit was not always enough
FGF22 binding = FGF22 (human) thermal shift binding | Q9HCT0 | recombinant FGF22 thermal shift, SYPRO orange fluorescence; percent of sucrose octasulfate shift, DMSO zero | activity (Tm shift, normalised), % at 9.99 µM | 340,000 tested, 1.5% active;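 active = mean Tm shift, scaled 0 neutral to 100 positive control, at about 1.3% or above, every replicate too, limit read from the data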
Target sequence (Q9HCT0 whole entry, looked up): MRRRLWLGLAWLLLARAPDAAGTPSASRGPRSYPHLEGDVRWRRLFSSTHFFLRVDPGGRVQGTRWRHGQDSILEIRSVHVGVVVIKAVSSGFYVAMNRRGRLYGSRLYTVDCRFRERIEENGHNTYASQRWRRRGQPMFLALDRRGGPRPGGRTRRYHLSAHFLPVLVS
PvdQ inh = P. aeruginosa PvdQ acylase inhibition | 340,000 tested, 0.063% active | AID 488965 | inhibition, % at 10 µM | purified PvdQ acylase, fluorescence plate reader; in the data active = inhibition above about 30%, passing the limit was not always enough
CDK5 inh = CDK5/p35 (human) kinase inhibition. Q00535+Q15078. Recombinant CDK5/p35, ADP-Glo luminescence, 60 min. inhibition, % at 10 µM. 330,000 tested, 0.01% active. AID 488839;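 active = highest replicate inhibition of at least 50% and at least 75% of replicates reaching 50%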
SIRT5 inh = sirtuin-5 (human) deacylase inhibition; Q9NXA8; Purified SirT5, succinyl-peptide AMC, trypsin-coupled fluorescence; inhibition, % at 15 µM; 330,000 tested, 1.1% active; in the data active = inhibition above about 15%
dFosB activator = enhances mouse delta FosB homodimer DNA binding; 340,000 tested, 0.99% active; P13346; activation, % at 25 µM; purified delta FosB, TAMRA-CDK5 oligo fluorescence polarization; percent of positive-control signal above neutral wells; AID 493131;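 active = mean activation above about 17%, with every replicate also reaching it, limit read from the data, passing the limit was not always enough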
Target sequence (P13346 whole entry, looked up): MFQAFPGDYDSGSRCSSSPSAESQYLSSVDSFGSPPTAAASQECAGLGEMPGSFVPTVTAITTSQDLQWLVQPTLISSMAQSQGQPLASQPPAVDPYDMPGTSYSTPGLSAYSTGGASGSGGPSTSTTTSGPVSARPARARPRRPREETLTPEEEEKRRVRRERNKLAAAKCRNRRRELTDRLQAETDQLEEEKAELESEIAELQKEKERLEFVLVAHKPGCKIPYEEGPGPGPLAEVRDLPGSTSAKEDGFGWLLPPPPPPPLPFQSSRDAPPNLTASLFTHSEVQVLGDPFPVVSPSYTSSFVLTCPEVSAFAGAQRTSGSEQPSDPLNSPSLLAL
Large screens that a line does not name were inactive; ! = not confirmed by another sample. Only some compounds are listed: those with a hit (about 2.8% of all), similar ones and a draw of the others.

C[C@H](CO)N1C[C@H](C)[C@@H](CN(C)Cc2ccccc2F)Oc2cc(C3=CCCC3)ccc2S1(=O)=O	none (no result: PvdQ inh, CDK5 inh, dFosB activator)
O=C(O)c1ccc(-c2ccc(/C=c3/sc4nc5ccccc5n4c3=O)o2)cc1Cl	SIRT5 inh 24 (no result: PglD DTNB)
C/C=C/c1ccc2c(c1)O[C@@H](CN(C)C(=O)CC)[C@@H](C)CN([C@H](C)CO)S2(=O)=O	none (no result: PvdQ inh, CDK5 inh, dFosB activator)
CC(=O)N1[C@@H]2c3ccc(-c4ccccc4)c(=O)n3C[C@@H]2[C@@H](CO)[C@@H]1C(=O)NC1CCC1	none (no result: PvdQ inh, CDK5 inh, dFosB activator)
C[C@H](CO)N1C[C@H](C)[C@@H](CN(C)S(=O)(=O)c2cccs2)Oc2ccc(NC(=O)CCC(F)(F)F)cc2C1=O	SIRT5 inh 24.5!
CCOc1cc(/C=N/NC(=O)c2cccnc2)ccc1OCC(=O)N1CCOCC1	none (no result: FGF22 binding, SIRT5 inh)
CC1=NN(c2cccc(C(=O)O)c2)C(=O)/C1=C\C=C/c1ccccc1	FGF22 binding 43 (no result: PglD DTNB, PvdQ inh, CDK5 inh, dFosB activator)
Cc1ccc(C(=O)CC(=O)c2ccccc2)cc1	none
COc1cc(CN2CC3(CN(S(=O)(=O)c4cn(C)cn4)C3)c3c(n(C)c4cc(OC)ccc34)[C@@H]2CO)cc(OC)c1	none (no result: PglD DTNB, PvdQ inh, CDK5 inh, dFosB activator)
O=C(CCCc1ccccn1)c1ccccc1	none (no result: PglD DTNB)
COc1ccc(S(=O)(=O)N[C@@H]2CC[C@H](CC(=O)N3CCc4ccccc4C3)O[C@@H]2CO)cc1	none (no result: PvdQ inh, CDK5 inh, dFosB activator)
COc1ccc(C2=Nn3c(nnc3-c3ccccc3F)SC2)cc1OC1CCCC1	SIRT5 inh 20
Cc1ccc2nc(CSc3nnc4ccccn34)cc(=O)n2c1	FGF22 binding 43 (no result: PglD DTNB)
C[C@H]1CN([C@@H](C)CO)C(=O)c2cc(NC(=O)Cn3cnnn3)ccc2O[C@@H]1CN(C)S(C)(=O)=O	none (no result: PvdQ inh, CDK5 inh, dFosB activator)
Cc1ccc(Nc2ncnc(-n3cccc3)n2)cc1Cl	none (no result: PglD DTNB)
N/C(=N\OC(=O)/C=C/c1ccccc1)c1cccnc1	FGF22 binding 43 (no result: PglD DTNB)
CCCN1C[C@@H](C)[C@H](OC)CN(C)C(=O)c2cc(NS(=O)(=O)c3ccccc3)ccc2OC[C@H]1C	none (no result: PvdQ inh, CDK5 inh, dFosB activator)
CC1CCCC(NC(=O)COC(=O)[C@@H](NC(=O)c2ccco2)C(C)C)C1C (some centres not stated)	FGF22 binding 44.5 (no result: PglD DTNB)
Cc1ccc(S(=O)(=O)NC(=O)Nc2c(C)n(C)n(-c3ccccc3)c2=O)cc1	none
COc1cc(C=NNc2ccc(S(=O)(=O)Nc3ccccc3C(=O)O)cc2[N+](=O)[O-])ccc1O	SIRT5 inh 22
Cc1ccc(N(Cc2ccc(C(=O)NCC3CCCO3)cc2)S(C)(=O)=O)cc1C (configuration not stated)	FGF22 binding 43 (no result: PglD DTNB)
Oc1ccc(Nc2nc(NCC3CCCO3)c3ccccc3n2)cc1 (configuration not stated)	none (no result: FGF22 binding, SIRT5 inh)
CC(=O)N1[C@H](CO)[C@H](c2ccc(-c3cccnc3)cc2)[C@H]1CNC(=O)C1CC1	none (no result: PglD DTNB, FGF22 binding, PvdQ inh, CDK5 inh, dFosB activator)
Fc1ccc(Nc2c3c(nc4ccccc24)CCC3)cc1	FGF22 binding 1.5
Cc1nn(CC(=O)NC2C(=O)N3C(C(=O)O)=C(CSc4nnnn4C)CSC23)cc1Br (configuration not stated)	none (no result: PglD DTNB)
COc1cc(C(=O)N2CCNCC2)cc(OC)c1OC	SIRT5 inh 21
Cc1ccc2[nH]c(C(=O)NN=C3CCCCC3)c(-c3ccccc3)c2c1	FGF22 binding 43 (no result: PglD DTNB)
O=C(C[C@H]1CC[C@@H]2[C@H](COC[C@@H](O)CN2S(=O)(=O)c2ccccc2)O1)NCC1CCCCC1	SIRT5 inh 100.2 (no result: PvdQ inh, CDK5 inh, dFosB activator)
O=c1c(Cc2ccccc2)c(O)ccn1CCc1cnc[nH]1	none
CC1CCN(c2ccccc2NC(=S)NC(=O)C(C)(C)C)CC1	FGF22 binding 43 (no result: PglD DTNB)
CN(Cc1c(C(=O)N2CCc3ccccc3C2)nc2ccc(Cl)cn12)C(C1CC1)C1CC1	FGF22 binding 43 (no result: PglD DTNB)
COc1ccccc1CNC(=O)C[C@@H]1C[C@@H]2c3cc(NS(=O)(=O)c4ccc(F)cc4)ccc3O[C@@H]2[C@H](CO)O1	none (no result: PvdQ inh, CDK5 inh, dFosB activator)
COc1cc(CN2CC3(CN(C(=O)c4cccnc4)C3)c3c([nH]c4cc(OC)ccc34)[C@H]2CO)cc(OC)c1	none (no result: PglD DTNB, PvdQ inh, CDK5 inh, dFosB activator)
C[C@H](CO)N1C[C@H](C)[C@H](CN(C)Cc2cccnc2)Oc2cc(C#CC3CCCCC3)ccc2S1(=O)=O	SIRT5 inh 12 (no result: PvdQ inh, CDK5 inh, dFosB activator)
O=C(C[C@@H]1CC[C@@H](NC(=O)Nc2ccc(C(F)(F)F)cc2)[C@H](CO)O1)NCc1cc(F)cc(F)c1	none (no result: PvdQ inh, CDK5 inh, dFosB activator)

High-throughput results from PubChem BioAssay.
